# CYP2C9 act = activators of human CYP2C9; P11712; recombinant CYP2C9, luciferin-H conversion, luminescence; hits give high values; factor 1 = untreated enzyme, 0 = blocked; activation factor at 5 µM; actives 1.4% (n = 96,000); AID 1024;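 active = activation factor of 2 or more for CYP2C9 at a 5 µM dose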;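 also: 0 = sulfaphenazole-blocked wells and 1 = vehicle-only wells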
# Target sequence (P11712 whole entry, looked up): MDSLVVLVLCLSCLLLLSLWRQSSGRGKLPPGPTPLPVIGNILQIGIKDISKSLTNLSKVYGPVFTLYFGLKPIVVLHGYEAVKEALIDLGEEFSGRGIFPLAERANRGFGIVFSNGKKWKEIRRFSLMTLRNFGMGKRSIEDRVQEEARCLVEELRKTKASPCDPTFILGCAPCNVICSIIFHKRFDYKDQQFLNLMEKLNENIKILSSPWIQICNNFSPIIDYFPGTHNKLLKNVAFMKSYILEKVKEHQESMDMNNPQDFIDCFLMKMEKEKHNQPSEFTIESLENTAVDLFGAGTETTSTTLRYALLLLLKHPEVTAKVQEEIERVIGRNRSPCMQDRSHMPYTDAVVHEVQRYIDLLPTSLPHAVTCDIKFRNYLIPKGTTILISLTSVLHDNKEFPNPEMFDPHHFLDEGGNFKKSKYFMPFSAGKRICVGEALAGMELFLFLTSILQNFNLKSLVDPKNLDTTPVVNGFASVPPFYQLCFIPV
# CYP2C19 activ = activators of human cytochrome P450 2C19 | recombinant CYP2C19, luciferin-H EGE luminescence; hits give high values; 0 = fully inhibited enzyme, 1 = untreated enzyme | 96,000 tested, under 10 active | activation factor at 5 µM;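 active = activation factor of at least 2 at 5 µM in the primary screen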;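 also: 0 = wells with 2.5 mM tranylcypromine and 1 = vehicle-only wells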
# CYP2C9 inh = inhibitors of human CYP2C9; AID 777; P11712; CYP2C9 Supersomes, luciferin-H conversion, luminescence; inhibition, % at 5 µM; actives 20% (n = 96,000);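 active = blocking of liver enzyme CYP2C9 beyond about 50% at 5 µM, limit read from the data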
# CYP2C19 inh = human CYP2C19 inhibition; P33261; CYP2C19 Supersomes, luciferin-H EGE luminescence, 30 min; inhibition, % at 5 µM; actives 21% (n = 96,000); AID 778;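 active = CYP2C19 inhibition above a set limit at 5 µM in the primary screen, cut at about 50% in these data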;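 also: plate controls were negative control wells for no effect and 2.5 mM tranylcypromine positive control for full effect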
# PLAP act = activates human placental alkaline phosphatase; activation fold at 20 µM; AID 696; P05187; actives 1.2% (n = 96,000); purified PLAP enzyme, luminescent substrate read-out; hits give high values; in the data active = activation fold above about 2
# * = called active by the depositor; x = not tested or not shown. Rows were chosen to be rich in hits. Some 31% of all compounds tested hit in one or more screens of this group.
SMILES,CYP2C9 act,CYP2C19 activ,CYP2C9 inh,CYP2C19 inh,PLAP act
O=C(COC(=O)C1=COCCO1)Nc1ncc(C(F)(F)F)cc1Cl,0.8,0.7,21,33,1.2
O=C(c1ccc(N2CCCC2=O)cc1)N1CCCCCC1,1,0.4,1,58*,1
CNC(=O)CN(Cc1ccccc1)S(=O)(=O)c1ccccc1,0.9,0.4,14,59*,0.9
COCCCN1C(=O)c2ccc(C(=O)Nc3ccc(OC)cc3)cc2C1=O,0.9,0.9,13,10,1
Clc1cccc(Cl)c1-c1nnc2ccc(N3CCOCC3)nn12,0.3,0.5,68*,52*,1.1
COc1ccc(OC)c(-n2nnnc2SCC(=O)Nc2ccc(C(=O)N3CCCCC3)cc2)c1,0.3,0.2,67*,78*,1.3
COc1ccccc1C(=O)CSc1n[nH]c(N)n1,3*,0.9,-203,8,1.4
Cc1c(Cl)cccc1NC(=O)CCCN1C(=O)CCC1=O,0.9,0.8,7,18,1
CC(=O)Nc1ccc(NC(=O)CCCCCN2C(=O)c3ccccc3C2=O)cc1,0.1,0.6,92*,40,0.9
CC1(C)CC2CC(C)(CN2S(=O)(=O)c2ccc(N)cc2)C1 (stereo not drawn),0.9,0.3,9,74*,1
CCCn1c(NC(=O)c2cccc(S(=O)(=O)N3CCCC3)c2)nc2ccccc21,0.6,0.6,40,37,1.5
CC(=O)NC(C)C(c1cccs1)N1CCN(c2ccccc2)CC1 (stereo not drawn),0.9,0.5,14,48,1.1
CCCCCCS(=O)[C@H]1CS(=O)(=O)C[C@@H]1S(=O)CCCCCC (stereo partly drawn),0.9,1,7,4,1
O=C(O)CCCC(=O)Nc1c(F)c(F)c(F)c(F)c1F,0.9,1,8,5,1
COC(=O)NC1CCC(CC2CCC(NC(=O)OC)CC2)CC1 (stereo not drawn),0.9,0.9,10,9,1.2
O=C(C1CCCN(S(=O)(=O)c2ccc(F)cc2)C1)N(Cc1cccs1)C1CC1 (stereo not drawn),0.3,0.1,73*,95*,1.5
O=C(COc1ncnc2ccc(Br)cc12)N1CCOCC1,0.6,0.8,37,22,1
CN(C)c1nccc(Nc2ccccc2)c1C#N,0.5,0.5,49,51*,1
CCOC(=O)c1cc2c(C)n(-c3ccc(N(C)C)cc3)c(C)c2cc(C(=O)OCC)c1=O,0.7,0.5,33,50*,0.9
CN(C(=O)COC(=O)c1ccc(Cl)cc1N)C1CCS(=O)(=O)C1 (stereo not drawn),1.1,1.3,-5,-33,1
O=C1CC(c2ccccc2)Cc2nc(NCc3ccco3)ncc21 (stereo not drawn),0.5,0.5,51*,45,0.8
COc1ccccc1C(=O)Nc1ccc(S(=O)(=O)N2CCc3ccccc32)cc1,0.1,0.3,89*,73*,1.9
O=C(CCSCCC(=O)NCCN1CCOCC1)NCCN1CCOCC1,0.2,1.1,84*,-7,1.4
COc1cc(C(c2c(C)[nH][nH]c2=O)c2c(C)[nH][nH]c2=O)ccc1OC(=O)c1cccc([N+](=O)[O-])c1,0.7,0.9,34,12,1.2
COc1ccc(C2C(C(=O)Nc3cc(C)on3)c3ccccc3C(=O)N2C)cc1OC (stereo not drawn),0.8,1,19,4,1.1
SMILES,CYP2C9 act,CYP2C19 activ,CYP2C9 inh,CYP2C19 inh,PLAP act
Cc1ccc(-n2c(-c3ccncc3)nnc2-c2ccco2)cc1,0.9,0.8,11,24,1.2
COc1ccc2[nH]c3c(c2c1)CCn1c-3nc2ccccc2c1=O,0.6,0.3,42,75*,1
CCCn1c(=O)c(C(=O)NCc2ccc(OC)c(OC)c2)c(O)c2ccccc21,0.1,0.6,87*,39,1.8
CCOC(=O)C1=C(C)C(c2ccccc2O)NC(=O)N1 (stereo not drawn),0.7,0.8,26,23,1.1
CCN(Cc1ccccc1)C(=O)CCc1nc(-c2ccc(C)cc2)no1,0.1,0.2,88*,81*,1.7
Cc1cc(Cl)ccc1N=Cc1c(O)n(C)c(=O)n(C)c1=O,1,1,1,-4,1

# High-throughput results: PubChem BioAssay, Sanford-Burnham Center for Chemical Genomics
